molecular target: pT7_6His-AlfaTag-HOXD13 (human, UniProt P35453 263-343); experiment: PADIT-seq; details: dsDNA, one strand shown
Sequence (P35453 263-343): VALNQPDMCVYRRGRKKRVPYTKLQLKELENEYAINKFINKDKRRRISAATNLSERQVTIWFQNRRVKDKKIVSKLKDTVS

Sequence | binding signal [log2FC]
CTCGAGGATATCAAGATCTGGCCTCGGCATTTTAAATGGAACCTCTAGCTAGCCGACTCACTATAGGGATAATCGCCCTGAGCAAAGACC | 1.82 ± 0.0848
CTCGAGGATATCAAGATCTGGCCTCGGCGTTTTATACGGAACCTCTAGCTAGCCGACTCACTATAGGGATAATCGCCCTGAGCAAAGACC | 2.62 ± 0.0803
CTCGAGGATATCAAGATCTGGCCTCGGCCAGTTAAAAGGAACCTCTAGCTAGCCGACTCACTATAGGGATAATCGCCCTGAGCAAAGACC | 2 ± 0.0881
CTCGAGGATATCAAGATCTGGCCTCGGCGCGTTTGCGGGAACCTCTAGCTAGCCGACTCACTATAGGGATAATCGCCCTGAGCAAAGACC | -0.387 ± 0.156
CTCGAGGATATCAAGATCTGGCCTCGGCCTTTTAAGTGGAACCTCTAGCTAGCCGACTCACTATAGGGATAATCGCCCTGAGCAAAGACC | 1.38 ± 0.0835
CTCGAGGATATCAAGATCTGGCCTCGGCTATCCACGCGGAACCTCTAGCTAGCCGACTCACTATAGGGATAATCGCCCTGAGCAAAGACC | -1.03 ± 0.113
CTCGAGGATATCAAGATCTGGCCTCGGCATTTTACTGGGAACCTCTAGCTAGCCGACTCACTATAGGGATAATCGCCCTGAGCAAAGACC | 2.8 ± 0.0813
CTCGAGGATATCAAGATCTGGCCTCGGCATTTTATTTGGAACCTCTAGCTAGCCGACTCACTATAGGGATAATCGCCCTGAGCAAAGACC | 2.85 ± 0.07
CTCGAGGATATCAAGATCTGGCCTCGGCCTTCTAAAAGGAACCTCTAGCTAGCCGACTCACTATAGGGATAATCGCCCTGAGCAAAGACC | 0.087 ± 0.127
CTCGAGGATATCAAGATCTGGCCTCGGCTAGGTAAAAGGAACCTCTAGCTAGCCGACTCACTATAGGGATAATCGCCCTGAGCAAAGACC | -0.394 ± 0.106
